Results on 40 molecules are retold here after PubChem BioAssay (NCI).

Compounds without any hit were thinned out: in the full panel of roughly 83,000, 20% have a hit.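 The test compound was applied at a single concentration to cells in 96-well plates for 48 hours, and percent growth was recorded.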 Values without a mark were called inactive. The source made the active and inactive calls.

The test has as its system TK-10 renal. As to the kind of experiment: NCI-60 one-dose screen, 48 h (100 = growth as untreated, 0 = no growth, -100 = all killed). Particulars: 10 µM unless noted. The method, then:
Growth inhibition of the TK-10 human tumor cell line is measured as a screen for anti-cancer activity. Cells are grown in 96 well plates and exposed to the test compound for 48 hours. Compounds are tested at a single concentration, which is 10^-5 M for most compounds. The reported endpoint is percent growth (GI% or GIPRCNT), where numbers from 0 - 100% represent growth inhibition, and numbers from -100% - 0 represent cell death. For example, a value of 40 represents 60% growth inhibition. A value of 0 means no net growth occurred over the course of the experiment. A value of -40 indicates 40% of cells at the beginning of the experiment died by the end of the experiment. A value of -100 means all cells are dead at the end of the experiment.
NCI-60 Human Tumor Cell Lines Screen was performed using the standard one-dose NCI protocol, which is described in more detail at https://dtp.cancer.gov/discovery_development/nci-60/default.htm.
Compounds with GIPRCNT values below 10 were considered active. Activity score was based on GIPRCNT using the following formula: […]
Score is 0 for GIPRCNT values of 100 or above, 50 for GIPRCNT values of 0, and 100 for GIPRCNT values of -100.
As for `C/C1=C/C(=O)O[C@@H]2C[C@@H](CC[C@H](C)/C=C\C=C\CC1)O[C@@](O)([C@@H]1CSC(=O)N1CO)C2`, the growth is -39.1% (active). The value for `CCCC[C@H](NC(=O)[C@H]1CCCCN1C)C(=O)N(C)[C@H](C[C@@H](OC(C)=O)c1nc(C(=O)N[C@@H](Cc2ccccc2)C[C@H](C)C(=O)OCC)cs1)C(C)C` was -7.07% (active). In the case of `c1cnc2[nH]cc(-c3csc(-c4cn(CCCCN5CCOCC5)c5ccccc45)n3)c2c1`, the growth was 64.4%. For the molecule `N/C(=N\N=C\c1ccc(-c2ccccc2)cc1)N[N+](=O)[O-]`, the growth was 44.6%. In the case of `N#Cc1c(Br)n(C2OC(CO)C(O)C2O)c2ncnc(N)c12` (stereo not given) it was 115%; in that of `C[C@]12C[C@@H](CO)[C@H](O)C[C@@H]1CC[C@@H]1[C@@H]2CC[C@]2(C)[C@@H](O)CC[C@@H]12`, 103%; in that of `O=C(O)C1C(C(=O)O)C2(Cl)C(Cl)=C(Cl)C1(Cl)C2(Cl)Cl.[Hg]` (stereo not given), 144%. With `C=C1[C@@H](C)[C@H]2[C@H](Cc3ccccc3)NC(=O)[C@]23[C@@H](O)/C=C/[C@@](C)(O)C(=O)[C@@H](C)C/C=C/[C@H]3[C@@H]1O`, the growth was 39.6%. In the case of `CSc1nc(Cl)cc(N2CC2)n1` it was 107%; in that of `O=C1C2C(C(=O)[N]1[Hg][c]1ccccc1)C1(Cl)C(Cl)=C(Cl)C2(Cl)C1(Cl)Cl` (stereo not given), -95.9% (active); in that of `C[C@@H]1C[C@@]2(C)[C@@H](CC[C@@H]3[C@@H]2CC[C@]2(C)C(=O)CC[C@@H]32)CC1=O`, 94%.

Take `COc1ccc(/C=C\c2cc(OC)c(OC)c(OC)c2)cc1NS(=O)(=O)c1ccc(Cl)cc1`: the growth was 80.2%.

`C#Cc1ccc2c(c1)C(c1ccccc1F)=NCC(=O)N2C`: the growth was 75.5%. In the case of `CCOC(=S)S[C@H]1C[C@@H]2[C@H](CC[C@]3(C)C(=O)CC[C@@H]23)[C@@]2(C)CCC(=O)C=C12` it was 100%. Take `Clc1ccc(CO/N=C(\Cn2ccnc2)c2ccc(Cl)cc2Cl)c(Cl)c1`: the growth was -1.82% (active). With `O=Cc1cn(Cc2ccc(Cl)cc2)c2ccccc12`, the growth is 0.213% (active). In the case of `CC(=O)O[C@H]1C(=O)[C@@]2(C)[C@H]([C@H](OC(=O)c3ccccc3)[C@]3(O)C[C@H](OC(=O)[C@H](OC(=O)OC[C@H]4COC(C)(C)O4)[C@@H](NC(=O)c4ccccc4)c4ccccc4)C(C)=C1C3(C)C)[C@]1(OC(C)=O)CO[C@@H]1C[C@@H]2O` it was 25.6%; in that of `COc1cc2c(cc1OCc1ccccc1)C(CC(C)C)=[N+](C)CC2`, 94%; in that of `CC[C@H](C)[C@@H]([C@@H](CC(=O)N1CCC[C@H]1[C@H](OC)[C@@H](C)C(=O)N[C@H](C)[C@@H](O)c1ccccc1)OC)N(C)C(=O)[C@@H](NC(=O)[C@@H](NC)C(C)C)C(C)C`, 47.2%. In the case of `CN(C)C(=O)Oc1ccccc1-c1ccccc1` it was 109%. `C[C@]12CC[C@@H]3c4ccc(Oc5nc(N6CC6)nc(N6CC6)n5)cc4CC[C@H]3[C@@H]1CCC2=O`: the growth is 59.6%.

With `Cc1ccc(Nc2nc3c(s2)C2=CC[C@@H]4[C@H](CC[C@]5(C)C(=O)CC[C@@H]45)[C@@]2(C)CC3)cc1`, the growth was 53.5%.

Take `CCN(CCO)C(Cc1ccccc1)c1ccccc1` (stereo not given): the growth was 101%. In the case of `O[C@H](CN1CC1)[C@@H](O)CN1CC1` it was 101%; in that of `Clc1cccc(NCOOC2(OOCNc3cccc(Cl)c3)CCCCC2)c1`, 86.3%. The value for `CCOC(=O)c1c(C)n(Cc2ccccc2)c2cc(CN(C)C)c(O)cc12` was 68.8%.

`Cc1cc(N(CCCl)CCCl)ccc1C=Nc1ccc(-c2csc(Cc3ccccc3)n2)cc1`: the growth was 84.5%. The value for `CCCC(=O)O[C@@H]1C[C@H]2C[C@@H](O[C@@H]3O[C@@H](C)[C@@H](O)[C@@H](O)[C@H]3OC)C[C@@H](C[C@@H](C)/C=C/C=C\C[C@@H]3O[C@@H](C[C@@H]3C)[C@@H](O)C[C@H]3C[C@@]1(O)C(=O)O3)O2` was 29%; that for `O=C(O)CNC(=O)C(Cl)(Cl)Cl` was 95.6%.

Regarding `CC(CC1CCCCC1)NCc1ccccc1` (stereo not given), the growth is 94.2%.

For `O=[N+]([O-])CC(O)C(Cl)(Cl)Cl` (stereo not given), the growth is 110%.

As for `CCCCCC1(CCBr)C(=O)NC(=O)NC1=O`, the growth is 111%. The value for `O=C(Nc1ccc([As]=[As]c2ccc(NC(=O)c3ccccc3)cc2)cc1)c1ccccc1` (stereo not given) was -98.4% (active); that for `CC(=O)OC[C@]1(C)C=C2C(=O)[C@](C)(O)C3(CC3)C(C)=C2[C@H]1O` was -15.3% (active).

In the case of `C[C@]12CCc3sc(-c4cccc(F)c4)nc3C1=CC[C@@H]1[C@@H]2CC[C@]2(C)C(=O)CC[C@@H]12`, the growth was 24%.

Take `NC(=O)c1c(Br)n(C2OC(CO)C(O)C2O)c2ncnc(N)c12` (stereo not given): the growth is 30.4%. Regarding `CN1CC(CNC(=O)OCc2ccccc2)CC2c3cccc4c3c(cn4C)CC21` (stereo not given), the growth was 53.9%. In the case of `COc1cc(/C=N/C2=C(C#N)C(c3ccco3)c3c(c4cc(C)ccc4oc3=O)O2)cc(OC)c1OC` (stereo not given) it was 109%; in that of `Cc1c(O)c(CN(CCCl)CCCl)cc(CN(CCCl)CCCl)c1O`, 100%. For `COC(=O)[C@@H](C)C[C@H](Cc1ccccc1)NC(=O)c1csc([C@@H](C[C@H](C(C)C)N(C)C(=O)[C@H](C)NC(=O)[C@H]2CCCN2C)OC(C)=O)n1`, the growth is 82.7%.
